Assay outcomes (PubChem)
Tau fluor counter: counter-screen for tau fibril formation inhibitors; tau K18 P301L Alexa594 fluorescence, heparin fibrillization; Potency, µM (titrated, usually from 57.7 µM), for inactives: at the top dose activity change, negative = decrease; hit rate 0.93% among 280,000; AID 1463; note: nearly all actives have a fitted effect of over 55% in size
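Human K18 P301L tau (15 uM unlabeled plus 0.24 uM Alexa 594-labeled, final) in 100 mM sodium acetate pH 7 was mixed with compound and 20 uM heparin and incubated 6 hr at 37 C.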
Gal4-VP16 FLuc: counter-screen for ROR gamma inhibitors: Gal4-VP16 reporter; Drosophila S2 Gal4-VP16 UAS-luciferase, luminescence, 20 h; Potency, µM (series often up to 53.6 µM), inactives show top-dose activity, negative = inhibition, usual class: inhibitors; hit rate 3.5% among 310,000; AID 2546;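 note: Gal4-VP16 expression switched on by copper sulfate through the metallothionein promoter; nearly all actives have a fitted effect of over 50% in size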
Tau ThT inhib: inhibitors of human tau fibril formation, thioflavin T binding; recombinant tau K18 P301L (four-repeat tau fragment), heparin-induced fibrillization, ThT fluorescence; Potency, µM (series often up to 57.4 µM), for the others: at the top dose activity, negative = inhibition, most hits filed as inhibitors; hit rate 2.1% among 270,000; note: nearly all actives have a fitted effect of over 55% in size
Target sequence (P10636 561-689 P618L limits assumed): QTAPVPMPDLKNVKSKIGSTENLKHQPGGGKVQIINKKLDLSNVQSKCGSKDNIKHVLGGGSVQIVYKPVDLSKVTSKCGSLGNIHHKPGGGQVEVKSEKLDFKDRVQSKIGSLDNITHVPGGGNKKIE
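Aggregation was driven by heparin (20 uM final) acting on recombinant tau […] bearing P301L in 100 mM sodium acetate pH 7; fibrils were detected with Thioflavin T.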
RORgamma inh: ROR gamma (mouse) transcription inhibition; hit rate 5.4% among 310,000; P51450; Drosophila S2 Gal4-RORgamma UAS-luciferase reporter, 20 h; Potency, µM (series often up to 53.6 µM), for inactives: at the top dose activity change, negative = inhibition, actives largely listed as inhibitors; note: nearly all actives have a fitted effect of over 60% in size
Target sequence (P51450 whole entry, looked up, the tested form may be a part): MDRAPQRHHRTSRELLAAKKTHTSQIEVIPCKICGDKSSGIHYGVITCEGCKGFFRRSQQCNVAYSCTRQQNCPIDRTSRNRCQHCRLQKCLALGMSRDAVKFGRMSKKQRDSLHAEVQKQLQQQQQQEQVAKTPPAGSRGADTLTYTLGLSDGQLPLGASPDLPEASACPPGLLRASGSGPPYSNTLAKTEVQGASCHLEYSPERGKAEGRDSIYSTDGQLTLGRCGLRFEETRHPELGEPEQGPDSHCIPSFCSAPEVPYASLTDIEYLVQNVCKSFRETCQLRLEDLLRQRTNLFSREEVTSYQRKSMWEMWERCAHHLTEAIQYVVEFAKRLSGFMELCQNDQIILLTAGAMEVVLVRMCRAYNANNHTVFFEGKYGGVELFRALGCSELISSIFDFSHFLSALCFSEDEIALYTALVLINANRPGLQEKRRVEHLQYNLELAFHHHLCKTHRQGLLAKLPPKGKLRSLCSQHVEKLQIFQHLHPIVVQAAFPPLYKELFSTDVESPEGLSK
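Luciferase reporter read in Schneider cells carrying Gal4-RORγ (mouse) and UAS-Photinus luciferase; cells given compound 1 h before 700 uM copper sulfate induction, then incubated 20 h at ambient temperature.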
Tau fibril FP: blocks human tau fibril formation measured by polarization. P10636. K18 P301L tau heparin fibrillization, Alexa594 FP, 6 h. Potency, µM (series often up to 57.7 µM), inactives show at the top dose activity, negative = inhibition, usual class: inhibitors. hit rate 0.39% among 280,000; note: nearly all actives have a fitted effect of over 55% in size
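FP of Alexa 594-tau after heparin (20 uM) induction. Substrate: human K18 P301L, 15 uM unlabeled, 0.24 uM labeled. Buffer 100 mM sodium acetate pH 7. 6 hr, 37 C.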
An asterisk follows results filed as active; [ ] = dose if it differs, or a comment. Rows were chosen to be rich in hits. Some 7.3% of all compounds tested hit in one or more screens of this group. Calls come from the whole dose curve; as a rule, active = well fitted curve in the direction sought with a large enough effect; inconclusive = small, poorly fitted or top-dose-only effect, or another doubt; inactive = no such curve, though single readings can be large; an effect the other way counts as inactive or inconclusive. % is set by controls: 0 for no effect and ±100 for the full control effect; potency is the fitted concentration of half-maximal effect.

How did COC(=O)c1cccnc1 do in these assays?
Tau fluor counter: -1.9%; Gal4-VP16 FLuc: -1.7%; Tau ThT inhib: -9.8%; RORgamma inh: -0.7%; Tau fibril FP: 0.3%

Results for Cc1ccc(/C=C2/NC(=O)N(Cc3ccccc3)C2=O)o1 ?
Tau fluor counter: -21.0%; Gal4-VP16 FLuc: inconclusive; Tau ThT inhib: 31.6µM*; RORgamma inh: inconclusive; Tau fibril FP: inconclusive

What do the screens show for `Cc1ccc(C(=O)c2coc3c2C(=O)C(=O)c2ccccc2-3)cc1`?
Tau fluor counter: inconclusive; Gal4-VP16 FLuc: inconclusive; Tau ThT inhib: 2.24µM*; RORgamma inh: inconclusive; Tau fibril FP: inconclusive

Results for CC(NC(=O)c1ccccc1)C(=O)NC1=NCCS1 (configuration not stated) ?
Tau fluor counter: 3.2%; Gal4-VP16 FLuc: 9.8%; Tau ThT inhib: 5.1%; RORgamma inh: 12.0%; Tau fibril FP: 4.5%

What do the screens show for `O=C(N/N=C/c1ccccn1)c1ccc(Br)cc1`?
Tau fluor counter: -15.7%; Gal4-VP16 FLuc: 3.16µM*; Tau ThT inhib: inconclusive; RORgamma inh: 6.31µM*; Tau fibril FP: -6.4%

What do the screens show for `O=[N+]([O-])c1ccccc1-c1ccc(C(=S)N2CCCC2)o1`?
Tau fluor counter: inconclusive; Gal4-VP16 FLuc: -17.0%; Tau ThT inhib: 15.8µM*; RORgamma inh: -6.4%; Tau fibril FP: inconclusive

What do the screens show for `Cc1cc(C)n(CCNC(=O)C2CCC(=O)N(Cc3ccc(Cl)cc3)C2)n1` (configuration not stated)?
Gal4-VP16 FLuc: 0.6%; RORgamma inh: -11.9%

What do the screens show for `COc1ccc(C(=O)N2CCC3(CCN(Cc4ccccc4)CC3)CC2)cc1`?
Gal4-VP16 FLuc: -3.2%; RORgamma inh: -19.7%

How did COc1ccc(CNC(=O)CNS(=O)(=O)c2cccs2)cc1 do in these assays?
Gal4-VP16 FLuc: -3.5%; RORgamma inh: -17.9%

Results for Cc1cccc(N=c2oc3cc(O)ccc3cc2C(N)=O)c1 ?
Tau fluor counter: inconclusive; Gal4-VP16 FLuc: 14.1µM*; Tau ThT inhib: inconclusive; RORgamma inh: 11.2µM*; Tau fibril FP: 0.0%

What do the screens show for `C=CCc1ccc(OCCOc2ccc(/C=N/n3cnnc3)cc2OCC)c(OC)c1`?
Tau fluor counter: inconclusive; Gal4-VP16 FLuc: inconclusive; Tau ThT inhib: inconclusive; RORgamma inh: 15.8µM*; Tau fibril FP: -18.1%

Results for Oc1ccccc1/C=N/Nc1cc(N2CCCC2)nc(N2CCCC2)n1 ?
Tau fluor counter: inconclusive; Gal4-VP16 FLuc: inconclusive; Tau ThT inhib: inconclusive; RORgamma inh: 11.2µM*; Tau fibril FP: -4.9%

How did CN(C)c1ccc(C(c2nnnn2C(C)(C)C)N2CCN(C(=O)c3ccco3)CC2)cc1 (configuration not stated) do in these assays?
Tau fluor counter: inconclusive; Gal4-VP16 FLuc: 1.2%; Tau ThT inhib: 15.8µM*; RORgamma inh: inconclusive; Tau fibril FP: -14.2%

What do the screens show for `COCCCNC(=O)N1c2ccccc2Sc2ccccc21`?
Gal4-VP16 FLuc: -11.2%; RORgamma inh: 26.0%

Results for C=C(CCC(=O)c1ccccc1)C(=O)c1ccccc1 ?
Tau fluor counter: 8.8%; Gal4-VP16 FLuc: 11.2µM*; Tau ThT inhib: -13.4%; RORgamma inh: 12.6µM*; Tau fibril FP: inconclusive

What do the screens show for `Cc1[nH]n(C(N)=S)c(=O)c1N=Nc1cc(C(F)(F)F)ccc1Cl`?
Gal4-VP16 FLuc: inconclusive; RORgamma inh: 0.562µM*

What do the screens show for `CC(=O)c1ccc(N2CCN(S(=O)(=O)c3ccc4[nH]c5c(c4c3)CCCC5)CC2)cc1`?
Tau fluor counter: inconclusive; Tau ThT inhib: 7.5%; Tau fibril FP: 10.6%

How did Cc1cccc(/C=C/C(=O)c2cc(Br)ccc(=O)c2O)c1 do in these assays?
Tau fluor counter: inconclusive; Gal4-VP16 FLuc: inconclusive; Tau ThT inhib: 14.1µM*; RORgamma inh: -31.0%; Tau fibril FP: inconclusive

Results for Nc1nc(NCCc2ccc(O)cc2)nc2nc(-c3ccco3)nn12 ?
Tau fluor counter: -9.6%; Gal4-VP16 FLuc: -1.6%; Tau ThT inhib: -16.7%; RORgamma inh: 14.7%; Tau fibril FP: -2.9%

How did CCn1c(COc2cccc(C)c2C)nnc1SCC(=O)N1CCN(c2ccc(OC)cc2)CC1 do in these assays?
Tau fluor counter: -9.5%; Gal4-VP16 FLuc: 0.891µM*; Tau ThT inhib: inconclusive; RORgamma inh: 11.4%; Tau fibril FP: -0.2%

How did CCn1c(C)nc2cc(S(=O)(=O)C(F)(F)F)ccc21 do in these assays?
Tau fluor counter: -4.5%; Gal4-VP16 FLuc: inconclusive; Tau ThT inhib: -11.8%; RORgamma inh: inconclusive; Tau fibril FP: -3.0%

What do the screens show for `C1CN(CCN2CCOCC2)CCN1`?
Gal4-VP16 FLuc: -2.3%; RORgamma inh: 9.7%[1.91 µM]

How did CCOC(=O)c1c(C)cc(C)n2c1nc1ccccc12 do in these assays?
Tau fluor counter: 6.5%; Gal4-VP16 FLuc: 5.5%; Tau ThT inhib: 0.5%; RORgamma inh: 5.62µM*; Tau fibril FP: 4.2%

How did O=c1[nH]c(Cc2ccccc2)nc2scc(-c3ccccc3)c12 do in these assays?
Tau fluor counter: -9.7%; Gal4-VP16 FLuc: 8.7%; Tau ThT inhib: -6.9%; RORgamma inh: inconclusive; Tau fibril FP: -5.9%

What do the screens show for `Cc1ccc(NC(=O)c2ccc([N+](=O)[O-])o2)cc1C`?
Tau fluor counter: -18.6%; Gal4-VP16 FLuc: -21.9%; Tau ThT inhib: inconclusive; RORgamma inh: 7.94µM*; Tau fibril FP: 14.4%

How did CCOc1ccc(-c2noc(CCC(=O)NCCc3ccccc3)n2)cc1OC do in these assays?
Gal4-VP16 FLuc: 0.5%; RORgamma inh: 34.3%

Results for COc1cccc([C@@H]2Oc3ccc(Br)cc3C(=O)[C@H]2O)c1 ?
Tau fluor counter: -4.6%; Gal4-VP16 FLuc: -4.6%; Tau ThT inhib: -7.2%; RORgamma inh: -14.7%; Tau fibril FP: 2.8%

How did CCC(=O)O do in these assays?
Tau fluor counter: 0.8%; Gal4-VP16 FLuc: 4.3%; Tau ThT inhib: -4.5%; RORgamma inh: 4.5%; Tau fibril FP: 4.1%

How did Cc1ccc(OCCSCc2nnc(NC(=O)Nc3cccc(Cl)c3)s2)cc1 do in these assays?
Tau fluor counter: inconclusive; Gal4-VP16 FLuc: inconclusive; Tau ThT inhib: 10.1%; RORgamma inh: 3.2%; Tau fibril FP: 15.8µM*

Results for O=C(CCCN1C(=O)/C(=C/c2ccccc2)SC1=S)Nc1cccc(O)c1 ?
Tau fluor counter: 14.1µM*[quencher]; Gal4-VP16 FLuc: 7.08µM*; Tau ThT inhib: inconclusive; RORgamma inh: inconclusive; Tau fibril FP: inconclusive
